This is a sample that favours compounds with a hit; in the whole collection about 6.2% have one here.
ATXN2 expr inh – reduces ATXN2 reporter expression in HEK-293 cells | HEK-293 ATXN2-luciferase reporter, luminescence, 24 h | Potency, µM (top dose mostly 57 µM), for the others: at the top dose activity change, negative = inhibition, usual class: inhibitors | 360,000 compounds, 0.72% hits; further: on the % scale 0 is the no-effect control and ±100 the full control effect; nearly all actives have a fitted effect of over 55% in size
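ATXN2-luciferase reporter cells (luciferase flanked by upstream and downstream ATXN2 gene portions) were treated 24 h at 37 °C with compounds at up to 57 uM. SteadyGlo luminescence gave expression; GF-AFC fluorescence gave viability.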
KB-V1 cytotox – kills drug-selected multidrug resistant KB-V1 cells; AID 1347076; KB-V1 MDR cells viability, CellTiter-Glo, 72 h; 400,000 compounds, 3.4% hits; Potency, µM (top dose mostly 46.1 µM), usual class: cytotoxic; further: on the % scale 0 is the no-effect control and ±100 the full control effect; nearly all actives have a fitted effect of over 60% in size
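qHTS viability screen in drug-selected KB-V1 MDR cells: 72 h compound treatment at 37 degrees C, ATP luminescence end point.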
HT1080-NT tox – kills 2HG-producing HT-1080-NT fibrosarcoma cells. Potency, µM (highest dose often 46.1 µM), for the others: top-dose activity, negative = less viability, usual class: cytotoxic. 360,000 compounds, 1.6% hits. HT-1080-NT fibrosarcoma viability, CellTiter-Glo ATP luminescence, 48 h;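 further: NT is the 2HG producing partner of a matched IDH1 knockdown line; 0% = DMSO-treated cells and -100% = media-only wells without cells; nearly all actives have a fitted effect of over 55% in size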
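HT-1080-NT; 750 cells/well; 5% FBS RPMI; 48 h compound, 37 degrees C; CellTiter-Glo luminescence; curve fitting and curve-class assignment.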
KB-3-1 tox – kills parental KB-3-1 adenocarcinoma cells; 400,000 compounds, 1.4% hits; Potency, µM (titrated, usually from 46.1 µM), actives largely listed as cytotoxic; KB-3-1 viability, CellTiter-Glo ATP luminescence, 72 h; AID 1347075; further: on the % scale 0 is the no-effect control and ±100 the full control effect; nearly all actives have a fitted effect of over 60% in size
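72 h, 37 °C compound treatment of KB-3-1 parental cells; CellTiter-Glo added, 10 min, luminescence read. Data corrected against DMSO-only plates and normalized before curve fitting.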
ATXN viability – reduces viability in counter-screen for ATXN expression inhibitors; S2 cells (HEK-293 line with an ATXN2-luciferase reporter) viability, CellTiter-Fluor protease fluorescence, 24 h; 400,000 compounds, 0.49% hits; Potency, µM (doses to about 56.7 µM), actives largely listed as cytotoxic; further: nearly all actives have a fitted effect of over 40% in size
HT1080 IDH1KD tx – HT-1080 IDH1 knockdown cell toxicity (counter line); HT-1080 IDH1 knockdown viability, ATP luminescence, 48 h; Potency, µM (highest dose often 46.1 µM), inactives show at the highest dose activity, negative = toxicity, actives largely listed as cytotoxic; 360,000 compounds, 2% hits; AID 686971;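 further: 0% = DMSO wells and -100% = cell-free medium wells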
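IDH1KD HT-1080 cells, 750/well, RPMI + 5% FBS; compound pinned after 2 h settling; 48 h, 37 °C; CellTiter-Glo luminescence; % activity normalised to DMSO and no-cell wells; curves fitted, classed by r2 and efficacy.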
* = called active by the depositor. The call rests on the fitted dose curve; in most records, active means well fitted curve in the direction sought with a large enough effect; inconclusive means small, poorly fitted or top-dose-only effect, or another doubt; inactive means no such curve, though single readings can be large; an effect the other way counts as inactive or inconclusive. Potency means the concentration at half of the fitted maximal effect.

`C=C1c2cc(OC)ccc2NC(=O)N1CC` gave ATXN2 expr inh 9%, KB-V1 cytotox 7.3µM*, HT1080-NT tox 0%, KB-3-1 tox inactive, ATXN viability inactive and HT1080 IDH1KD tx -2%.
Screening Cc1ccc(C(=O)NCCc2nnc3n2CCN(Cc2ccnc4ccccc24)CC3)c(C)c1 returned ATXN viability inactive.
For Cc1ccc(Nc2cc(-c3cccc(N4C(=O)c5ccccc5C4=O)c3)ncn2)cc1NS(C)(=O)=O the results were ATXN2 expr inh 17%.
COc1ccc(-c2csc(N3CCN(C(=O)c4ccccc4)CC3)n2)cc1 was read as ATXN2 expr inh -21%, KB-V1 cytotox 16µM*, HT1080-NT tox 5%, KB-3-1 tox inactive, ATXN viability inactive and HT1080 IDH1KD tx 0%.
For O=C(c1ccc(OC2CCN(Cc3ccccc3C(F)(F)F)CC2)cc1)N1CCCCC1 the results were ATXN2 expr inh -30%, KB-V1 cytotox 16µM*, HT1080-NT tox -15%, KB-3-1 tox inconclusive, ATXN viability inactive and HT1080 IDH1KD tx inconclusive.
Screening CN(C)c1ccc(C=Nc2ccc(/C=C3\C=Cc4ccccc43)cc2)cc1 returned KB-V1 cytotox inactive and KB-3-1 tox inactive.
Screening C=CS(=O)(=O)c1ccc(Oc2ccc(S(=O)(=O)C=C)cc2)cc1 returned ATXN2 expr inh 8.9µM*, KB-V1 cytotox inconclusive, HT1080-NT tox -4%, KB-3-1 tox inconclusive, ATXN viability 5µM* and HT1080 IDH1KD tx inconclusive.
`Cc1cc(Br)c2c(c1)/C(=C/C(=O)c1cccs1)C(=O)N2` gave ATXN2 expr inh inconclusive, KB-V1 cytotox inactive, HT1080-NT tox inconclusive, KB-3-1 tox inactive, ATXN viability inconclusive and HT1080 IDH1KD tx -22%.
Cc1ccc(/C=N/NC(=O)c2cc(C3CC3)nc3ccccc23)o1 was read as ATXN2 expr inh inconclusive, KB-V1 cytotox inconclusive, HT1080-NT tox inconclusive, KB-3-1 tox inconclusive, ATXN viability inconclusive and HT1080 IDH1KD tx 5.8µM*.
`CC(NCc1ccc(F)cc1)C(=O)Nc1cc(S(=O)(=O)N2CCCCC2)ccc1Cl` (centres undefined) gave ATXN2 expr inh -8%, KB-V1 cytotox 16µM*, HT1080-NT tox 0%, KB-3-1 tox inconclusive, ATXN viability inactive and HT1080 IDH1KD tx -14%.
O=C(c1ccco1)N1CCN(c2ccc([N+](=O)[O-])cc2Cl)CC1 was read as ATXN2 expr inh 4%, KB-V1 cytotox inconclusive, HT1080-NT tox -6%, KB-3-1 tox inactive, ATXN viability inactive and HT1080 IDH1KD tx -4%.
Screening Cc1cccc(/C=N/NC(=O)c2cc(Br)ccc2OCc2ccccc2)n1 returned ATXN2 expr inh -27%, KB-V1 cytotox inactive, HT1080-NT tox inconclusive, KB-3-1 tox inactive, ATXN viability inactive and HT1080 IDH1KD tx 18µM*.
`C=CCC[C@H](Cc1ccc(F)cc1)C(=O)OC[C@H](Cc1c[nH]c2ccccc12)NC(=O)[C@H](CC=C)CC(=O)N[C@H](CO)Cc1ccccc1` gave ATXN2 expr inh -9%, KB-V1 cytotox inactive, HT1080-NT tox 0%, KB-3-1 tox inactive, ATXN viability inconclusive and HT1080 IDH1KD tx -1%.
`Cc1ccc(Cl)cc1NC(=O)CN1C(=O)NC2(CCCCCC2)C1=O` gave ATXN2 expr inh -5%, KB-V1 cytotox 21µM*, HT1080-NT tox -9%, KB-3-1 tox inactive, ATXN viability inconclusive and HT1080 IDH1KD tx -2%.
For CC(C)c1ccc(CN2CCC(n3nccc3NC(=O)C3CCCC3)CC2)cc1 the results were KB-V1 cytotox 5.2µM*, HT1080-NT tox -28%, KB-3-1 tox inactive, ATXN viability inactive and HT1080 IDH1KD tx -20%.
For CCCCCCC(=O)N(O)C1CC(=O)N(c2ccc(Br)cc2)C1=O (centres undefined) the results were ATXN2 expr inh -21%, KB-V1 cytotox inactive, HT1080-NT tox inconclusive, KB-3-1 tox inactive, ATXN viability inactive and HT1080 IDH1KD tx 16µM*.
`C[C@]1(CO)CN(c2cc(C(=O)Nc3ccc4c(c3)-c3c(c(C(N)=O)nn3-c3ccc(F)cc3)CC4)c(Cl)cn2)C[C@@]1(C)CO` gave ATXN2 expr inh 8.6µM*.
For COc1ccc(NC(=O)c2nc[nH]c2C(=O)Nc2ccccc2C)cc1 the results were ATXN2 expr inh -35%, KB-V1 cytotox inconclusive, HT1080-NT tox inconclusive, KB-3-1 tox 5.8µM*, ATXN viability inactive and HT1080 IDH1KD tx inconclusive.
Screening O=C(Nc1cccc(C(=O)O)c1)/C(=C/c1ccc([N+](=O)[O-])cc1)NC(=O)c1ccccc1 returned KB-V1 cytotox inactive, HT1080-NT tox 2%, KB-3-1 tox inactive, ATXN viability inactive and HT1080 IDH1KD tx 8%.
For O=S(=O)(Nc1ccc(Cc2ccncc2)cc1)c1ccc(Cl)s1 the results were ATXN2 expr inh 1%, KB-V1 cytotox inactive, HT1080-NT tox -3%, KB-3-1 tox inactive, ATXN viability inactive and HT1080 IDH1KD tx -10%.
`O=C1/C(=C\c2ccccc2)CN(C(=O)CCN2CCCCC2)C/C1=C/c1ccccc1` gave ATXN2 expr inh inconclusive, KB-V1 cytotox inconclusive, HT1080-NT tox inconclusive, KB-3-1 tox inconclusive, ATXN viability inconclusive and HT1080 IDH1KD tx 2.9µM*.
For COc1ccc(-c2csc(NC(=O)c3ccc(OCC(=O)N4CCOCC4)c(OC)c3)n2)cc1OC the results were ATXN2 expr inh 16µM*, KB-V1 cytotox inconclusive, HT1080-NT tox -9%, KB-3-1 tox inconclusive, ATXN viability inconclusive and HT1080 IDH1KD tx -15%.
`Cc1ccc(NCCN(C)C)c2c(=O)c3cc(O)ccc3sc12` gave ATXN2 expr inh 11µM*, KB-V1 cytotox 12µM*, HT1080-NT tox inconclusive, KB-3-1 tox inconclusive, ATXN viability 27µM* and HT1080 IDH1KD tx inconclusive.
For CCOc1ccc(NC(=O)Nc2cc(C)ccc2F)cc1 the results were ATXN2 expr inh 75%, KB-V1 cytotox 13µM*, HT1080-NT tox inconclusive, KB-3-1 tox inactive, ATXN viability inactive and HT1080 IDH1KD tx inconclusive.
`CCC(=O)NC(c1cc(Cl)c2cccnc2c1O)C(C)C` (centres undefined) gave ATXN2 expr inh 7.1µM*, KB-V1 cytotox inconclusive, KB-3-1 tox inactive and ATXN viability inconclusive.
For CCOC(=O)C1=CCN(S(=O)(=O)c2ccc(C)cc2)C1c1ccccc1 (centres undefined) the results were ATXN2 expr inh -20%, KB-V1 cytotox inactive, HT1080-NT tox -2%, KB-3-1 tox inactive, ATXN viability inconclusive and HT1080 IDH1KD tx 1%.
For Cc1ccc(O)c(Nc2nc3ccccc3c3nncn23)c1 the results were ATXN2 expr inh -1%, KB-V1 cytotox inactive, KB-3-1 tox inactive and ATXN viability inactive.
`CNC[C@@H]1OCc2ccccc2-c2c(n(C)c3ccccc23)C(=O)N([C@H](C)CO)C[C@H]1C` gave ATXN2 expr inh inconclusive, KB-V1 cytotox inactive, HT1080-NT tox inconclusive, KB-3-1 tox inactive, ATXN viability 32µM* and HT1080 IDH1KD tx -24%.

Source: PubChem
